# Assay results reported in article PMC5540273 (PLoS ONE, 2017).
# What was measured:
# Conditions in all cases: concentration: 1 μM, replicates: in singlicate; n = 1
# [1] = tested on: ACVR1B
# [2] = tested on: ACVR1
# [3] = tested on: ACVR2A
# [4] = tested on: ACVR2B
# [5] = tested on: ACVRL1
# [6] = tested on: T1, ADCK3
# T1 construct: gene CABC1
# [7] = tested on: ADCK4
# [8] = tested on: AKT1
# [9] = tested on: AKT2
# [10] = tested on: AKT3
# 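Also: KINOMEscan kinase panel screen.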
SMILES,%Inh [1],%Inh [2],%Inh [3],%Inh [4],%Inh [5],%Inh [6],%Inh [7],%Inh [8],%Inh [9],%Inh [10]
COc1ccc(-c2cc3c(C)nc(N)nc3n([C@H]3CC[C@H](OCCO)CC3)c2=O)cn1,9%,4%,0%,0%,0%,0%,0%,6%,0%,1%
COc1cc2nccc(Nc3cccc(Oc4ccccc4)c3)c2cc1OC.Cl [GW284543],12%,0%,0%,0%,0%,32%,22%,0%,7%,0%
O=C(NCCNc1ccnc(Nc2ccc(F)cc2)n1)Nc1ccc2c(c1)OCO2 [GSK1379882],0%,0%,0%,0%,0%,9%,23%,0%,0%,0%
